The values that follow come from PubChem BioAssay.

SMILES strings stand for the structures.

The assay can be described thus: probe aWnt5a binding to arrayed compounds – biochemical, biotinylated probe, 635/667 nm fluorescence, primary screen (AID 1113).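 Note: score merges 667 nm fluorescence intensity with signal-to-noise per printed feature.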 To be noted: small-molecule microarray, higher = more signal.
In turn, `CCOC(=O)[C@H](Cc1ccccc1)NC(=O)CCC1CC(OC(=O)NCc2cccc3ccccc23)CC2(CCCC(COC(=O)NCc3ccc4c(c3)OCO4)O2)O1` (stereo partly specified) came in with a composite z-score of -0.104.
The compound `COc1cccc([C@H]2Oc3ccc(OC)cc3C(=NO[C@@H](C)c3cc(-c4c(C)cc(C)cc4C)no3)[C@@H]2O)c1` came in with a composite z-score of -0.172.
As to `CC(=O)OC[C@H]1O[C@H](C#CCCc2ccccc2)C=C[C@@H]1OC(C)=O`, the composite z-score was -0.0721.
Compound `CC(C)=NO[C@@H](C)c1cn([C@H](CO)Cc2ccccc2)nn1` gave a composite z-score of 0.0044.
On to `COC(=O)C(C(=O)OC)C1CCCC(=O)C1` (stereo unspecified), for which the composite z-score was -0.104.
Regarding `COC(=O)CC=C[C@@H](C)[C@@H](C=NOC[C@@H](C)[C@H](OCc1ccccc1)C(C)C)OC`, the composite z-score was -0.096.
For `COc1ccc(O[C@H]2C=C[C@@H](c3ccccc3)O[C@@H]2COC(=O)NCc2cccc3ccccc23)cc1`, the composite z-score was -0.104.
The same measure for `CC(C)CON=C1C[C@@H](O)[C@@H](O)[C@@H]2[C@@H]3C(=O)N(C(C)(C)C)C(=O)[C@@H]3CC[C@@H]12`: -0.178; for `CON=C(C)CCN1CCCCc2nc(C)c(C)cc21`: 0.11; for `O=C1[C@H]2[C@H]3[C@H](O)[C@H](O)CC(=NO[C@@H]4O[C@H](CO)[C@@H](O)[C@H](O)[C@H]4O)[C@@H]3CC[C@H]2C(=O)N1C[C@@H]1CCCO1`: -0.28.
`CCN1C(=O)[C@H]2[C@@H]3C(=CC[C@H]2C1=O)C(=O)[C@H]1O[C@H]1[C@H]3O`: the composite z-score came out at 0.0559.
For `CC=CC1=C(CO)[C@H](O)[C@H]2O[C@H]2[C@@H]1O`, the composite z-score was -0.0236.
Compound `CC(=O)OC[C@H]1O[C@H](CC=NOC[C@@H](O)[C@H]2O[C@@H]3OC(C)(C)O[C@@H]3[C@H]2O)C=C[C@@H]1OC(C)=O` displayed a composite z-score of -0.0735.
Next, `CO[C@H]1COC(=O)CC=C[C@H](C)[C@H](OC)COC(=O)[C@@H](C)NC(=O)CC=C[C@@H]1C`: -0.101; `C#CCCCON=C1C[C@@H](O)[C@@H](O)[C@@H]2[C@@H]3C(=O)N([C@@H](C)c4ccccc4)C(=O)[C@@H]3CC[C@@H]12`: -0.166.
As for `C=CC[C@@H]1C=C[C@H](ON=C(C)CCN2CCCc3nc(C)c(C)cc32)[C@@H](CO)O1`, the composite z-score worked out at 0.264.
Next, `CCOC(=O)[C@H](CC(C)C)NC(=O)CCC1CC(OC(=O)NCCc2ccc(F)cc2)CC2(CCCC(COC(=O)NCCOC)O2)O1` (stereo partly specified): -0.176; `CC(CCC(=O)OC[C@H]1O[C@H](C#Cc2ccccc2)C=C[C@@H]1Oc1ccc(C)cc1)=NOC[C@@H](C)[C@H](OCc1ccccc1)C(C)C`: -0.0573.
Next, `COc1ccc(O[C@H]2C=C[C@@H](c3ccccc3)O[C@@H]2CO)cc1`: -0.148.
In turn, `CCOC(=O)CCN1C(=O)[C@H]2[C@H]3[C@H](O)[C@H](O)CC(=NOCC(C)C)[C@@H]3CC[C@H]2C1=O` registered a composite z-score of -0.284.
The same measure for `CO[C@H]1COC(=O)[C@H](CCSC)NC(=O)CC=C[C@@H](C)[C@H](OC)COC(=O)[C@@H](OCc2ccccc2)C=C[C@@H]1C`: -0.159; for `CC(CCC(=O)OC[C@H]1O[C@H](C#Cc2ccccc2)C=C[C@@H]1Oc1ccc(C)cc1)=NO[C@@H](C)c1cc(-c2c(C)cc(C)cc2C)no1`: -0.232.
Next, `CC(C)[C@@H](OCc1ccccc1)[C@H](C)C=NO[C@H](C)c1cn([C@@H]2COC[C@H]2O)nn1`: -0.0832; `CCOC(=O)CCN1C(=O)[C@H]2[C@H]3[C@H](O)[C@H](O)CC(=O)[C@@H]3CC[C@H]2C1=O`: -0.0924.
Next, `COC(OC)[C@@H](C)[C@H](OC)[C@@H](C)[C@H](OC)c1ccccc1`: -0.225; `C=CC[C@@H]1C=C[C@H](ON=C(C)CCN2CCCCc3nc(C)c(C)cc32)[C@@H](CO)O1`: -0.0276; `CC(C)=CCCC(C)=CCON=C1C[C@@H](O)[C@@H](O)[C@@H]2[C@@H]3C(=O)N(Cc4ccc5c(c4)OCO5)C(=O)[C@@H]3CC[C@H]12`: -0.0346.
Regarding `COc1cccc([C@H]2Oc3ccc(OC)cc3C(=NOCC[C@@H]3C=C[C@H](OC(C)=O)[C@@H](COC(C)=O)O3)[C@@H]2O)c1`, the composite z-score is -0.0865.
`COC(=O)[C@H](C)NC(=O)CCC1CC(OC(=O)NCc2ccc3c(c2)OCO3)CC2(CCCC(COC(=O)NCCC(C)C)O2)O1` (stereo partly specified) yielded a composite z-score of -0.0977.
`O=C1[C@H]2CCn3c(=O)n(-c4ccccc4)c(=O)n3[C@H]2[C@H](O)[C@@H]2O[C@H]12` displayed a composite z-score of -0.247.
In turn, `C[C@]12CCC3c4ccc(OCC5CO5)cc4CCC3C1CC[C@@H]2O` (stereo partly specified) came in with a composite z-score of -0.0346.
As to `CCN1C(=O)[C@H]2[C@H]3[C@H](O)[C@H](O)CC(=NNC(=O)OCc4ccccc4)[C@H]3CC[C@H]2C1=O`, the composite z-score is -0.0459.
With `CCN1C(=O)[C@H]2[C@H]3[C@H](O)[C@H](O)CC(=NOCC=C(C)CCC=C(C)C)[C@@H]3CC[C@H]2C1=O`, the composite z-score was -0.087.
Next, `CCOC(=O)[C@H](Cc1ccccc1)NC(=O)CCC1CC(OC(=O)NCc2cccc3ccccc23)CC2(CCCC(COC(=O)NCCc3ccccc3OC)O2)O1` (stereo partly specified): -0.195.
For `CON=C1c2cc(OC)ccc2O[C@H](c2cccc(OC)c2)[C@H]1O`, the composite z-score was -0.0165.
Next, `CCOC(=O)[C@H](CC(C)C)NC(=O)CCC1CC(OC(=O)NCc2ccc3c(c2)OCO3)CC2(CCCC(COC(=O)NCCC(C)C)O2)O1` (stereo partly specified): -0.184.
